High-throughput results: PubChem, National Center for Advancing Translational Sciences (NCATS)
12-LOX inh: blocks human arachidonate 12S-lipoxygenase. Potency, µM (highest dose often 108 µM), usual class: inhibitors. purified 12hLO, xylenol orange hydroperoxide absorbance. 580,000 tested, 1.1% active. AID 1671190
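Hydroperoxide product was detected by ferrous iron/xylenol orange as the 573 to 405 nm absorbance ratio. Arachidonic acid at 40 uM (final) was turned over for 30 min at room temperature by 150 nM human 12hLO, pH 7.0 Hepes buffer, after 15 min compound preincubation.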
HP1b chromo inh: blocks HP1-beta chromodomain binding to methylated histone tails. P83916. AlphaScreen HP1-beta / biotin-H3K9me3 peptide binding. Potency, µM (titrated, usually from 114 µM), actives largely listed as inhibitors. 390,000 tested, 0.56% active. AID 540317; also: nearly all actives have a fitted effect of over 70% in size
Target sequence (P83916 whole entry, looked up): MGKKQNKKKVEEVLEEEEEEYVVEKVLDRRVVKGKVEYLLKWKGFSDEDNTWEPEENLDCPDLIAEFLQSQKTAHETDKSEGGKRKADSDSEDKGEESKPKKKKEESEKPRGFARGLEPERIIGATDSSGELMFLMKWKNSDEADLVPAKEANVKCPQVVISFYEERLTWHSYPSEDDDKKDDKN
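HP1-beta protein (50 nM final) preincubated 30 min at room temperature with biotinylated H3(1-18)K9me3 peptide (50 nM) in PBS pH 7.4, 0.01% Tween-20, then compound added for 30 min. AlphaScreen streptavidin donor/nickel chelate acceptor beads (10 ug/mL final), 30 min dark, luminescence read.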
G9a block: G9a (human) methyltransferase inhibition; 350,000 tested, 8.8% active; Q96KQ7; AID 504332; G9a H3K9 monomethylation, AlphaScreen, 2 h; Potency, µM (highest dose often 102 µM), hits mostly inhibitors; also: nearly all actives have a fitted effect of over 75% in size
Target sequence (Q96KQ7 913-1193 limits assumed): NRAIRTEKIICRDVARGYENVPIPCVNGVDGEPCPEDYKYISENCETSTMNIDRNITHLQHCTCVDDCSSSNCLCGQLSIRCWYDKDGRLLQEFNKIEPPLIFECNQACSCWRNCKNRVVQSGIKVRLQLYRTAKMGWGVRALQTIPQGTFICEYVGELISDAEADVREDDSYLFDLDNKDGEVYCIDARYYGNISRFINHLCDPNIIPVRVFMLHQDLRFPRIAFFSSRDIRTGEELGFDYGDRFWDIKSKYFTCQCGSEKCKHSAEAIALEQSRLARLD
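Compounds were preincubated with 20 nM G9a for 15 min, after which biotinylated H3K9 peptide (500 nM) and SAM (20 uM) started a 2 h room-temperature reaction. Monomethylated product was quantified by antibody-based AlphaScreen chemiluminescence.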
BAZ2B inh: BAZ2B (human) inhibition. Q9UIF8. AlphaScreen BAZ2B-H3K14Ac peptide displacement. Potency, µM (doses to about 114 µM), hits mostly inhibitors. 360,000 tested, 4.4% active. AID 504333; also: nearly all actives have a fitted effect of over 60% in size
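Complex of BAZ2B and biotin-H3K14Ac (50 nM apiece) forms over 30 min at RT, then faces library compounds up to 110 uM for another 30 min; AlphaScreen beads added, 20 min dark incubation, luminescence read.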
Sfp PPTase inh: inhibitors of Bacillus subtilis Sfp phosphopantetheinyl transferase | 310,000 tested, 3.5% active | Q9F4F7 | Potency, µM, most hits filed as inhibitors | Biochemical Sfp PPTase activity, qHTS | AID 1490;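 also: the enzyme is Sfp with the accession as filed and its product quenches rhodamine fluorescence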
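After 15 min at room temperature with compound, 15 nM Sfp received 5 uM rhodamine-CoA plus 12.5 uM BHQ-2-ybbR (50 mM Hepes pH 7.6, 10 mM MgCl2). Rate came from the fluorescence difference over 30 min, ex 525/em 598 nm.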
JMJD2A Tudor: JMJD2A Tudor domain (human) inhibition; O75164; AlphaScreen JMJD2A-Tudor / H3K4me3 peptide binding; Potency, µM (doses to about 114 µM), most hits filed as inhibitors; 390,000 tested, 4.4% active; also: nearly all actives have a fitted effect of over 50% in size
A number is an active result; – = inactive; ? = inconclusive; · = not tested or not shown; ! = repeats disagree; [ ] = remark or other dose. This is a sample that favours compounds with a hit; in the whole collection about 8.7% have one here. Calls follow the shape of the dose curve; as a rule, active = well fitted curve in the direction sought with a large enough effect; inconclusive = small, poorly fitted or top-dose-only effect, or another doubt; inactive = no such curve, though single readings can be large; an effect the other way counts as inactive or inconclusive.

SMILES	12-LOX inh	HP1b chromo inh	G9a block	BAZ2B inh	Sfp PPTase inh	JMJD2A Tudor
COc1ccc(NC2CCCN(C(=O)c3ccc(C(C)=O)s3)C2)cc1 (stereo not drawn)	–	–	50.1µM	–	–	–
COc1cccc2c(=O)c(C(=O)NCCc3ccccc3)c[nH]c12	–	–	·	·	·	–
COc1ccc(CN2CCN(C(=O)c3cccs3)CC2)cc1	?	?	10µM	56µM	–	1.3µM
COc1ccc(OC)c(S(=O)(=O)Nc2ccccc2C(=O)O)c1	–	–	?	–	–	–
COc1ccc(NC(=O)CN(C)CC(=O)N2CCCCCC2)cc1	–	–	56µM	–	·	14µM
Cc1ccc(CNC(=O)c2nccnc2C(=O)O)cc1	?	–	50.1µM	–	–	?
O=c1n(-c2cccc(Cl)c2)nc2n1CCN(Cc1ccc(F)cc1)C2	–	·	·	·	·	·
Nc1ccsc1C(=O)N1CCC2(CCC(=O)N(CC3CCCO3)C2)CC1 (stereo not drawn)	7.94µM	·	·	·	·	·
COc1cc(NC(=O)c2ccc([N+](=O)[O-])o2)ccc1NC(=O)c1ccco1	–	–	?	?	–	–
Cc1ncc2n1C(=O)N(C1CCN(Cc3ccccc3)CC1)C2	–	·	·	·	·	·
CCOC(=O)N1CCN(S(=O)(=O)c2ccc(C(=O)N(CCN(C)C)c3nc4ccc(CC)cc4s3)cc2)CC1	–	–	50.1µM	?	–	?
CN1CCC(N2C[C@@H]3C[C@H]2C(=O)N(Cc2ccc(OC(F)(F)F)cc2)c2ccccc2O3)CC1	–	·	·	·	·	·
COc1ccc(OC)c(CN2CCC(C(=O)N3CCN(c4ccccc4F)CC3)CC2)c1	?	?	10µM	?	–	1.41µM
O=C1OCCCN1CCNC(=O)[C@@]12CNC[C@@H]1CN(Cc1ccccc1)C2	–	·	·	·	·	·
CCOc1cc(N2CCOCC2)c(OCC)cc1NCC(=O)N1CCN(Cc2ccccc2)CC1	–	20µM	·	20µM	56µM	0.79µM
COc1ccc(OC)c(-c2csc(NC(=O)Cc3ccc(F)cc3)n2)c1	–	–	–	–	–	?
Cc1ccc([N+](=O)[O-])cc1S(=O)(=O)Nc1cccc(-c2ccc(N3CCCC3)nn2)c1	–	–	14.1µM	?	·	–
Cn1nccc1CCC(=O)N1CCN(C(=O)C2CCC2)[C@@H]2CS(=O)(=O)C[C@@H]21	–	·	·	·	·	·
COc1cccc(C(=O)N2CCC(c3nn(-c4ccc(Cl)cc4)c(=O)[nH]3)CC2)c1	35µM	·	·	·	·	·
O=C(O)C(Cc1c[nH]c2ccccc12)NS(=O)(=O)c1cccc(Cl)c1Cl (stereo not drawn)	–	–	–	89.1µM	–	–
COC(=O)C1(O)CC(c2ccccc2)C(C(=O)c2ccccc2)N1c1ccc(Cl)cc1 (stereo not drawn)	–	·	·	·	·	·
COc1ccc(C(=O)NCC(c2ccc3c(c2)OCO3)N2CCN(c3ccc(OC)cc3)CC2)cc1 (stereo not drawn)	–	–	6.31µM	?	·	?
CCc1nncn1C1CCN(S(=O)(=O)c2ccc(Cl)c(C)c2)CC1	–	·	·	·	·	·
O=C(c1cnccn1)N1CCc2ccccc21	–	–	–	?	–	79µM
Cc1ccc(N2CN(Cc3ccco3)CNC2=S)cc1	–	–	–	–	–	–
SMILES	12-LOX inh	HP1b chromo inh	G9a block	BAZ2B inh	Sfp PPTase inh	JMJD2A Tudor
O=C(Nc1ccc(C(=O)N2CCN(c3ccc(Cl)cc3)CC2)cc1)C1=CSCCO1	–	–	–	–	–	?
O=[N+]([O-])c1ccccc1/C=C/CN1CCSCC1	–	?	·	50µM	–	13µM
Cc1cc2nn(-c3cccc4ccccc34)nc2cc1N	?	–	3.5µM	?	–	–
CCOC(=O)C1CCCN(C(=O)c2[nH]c3ccccc3c2Sc2ccc(Cl)cc2)C1 (stereo not drawn)	–	–	8.9µM	?	·	–
COc1ccc(/C=N/NC(=O)CN2CCCc3ccccc32)c(OC)c1	–	?	?	50µM	–	50µM
CCc1nnc(NC(=O)c2cc(-c3ccco3)nc3ccccc23)s1	?	–	50µM	40µM	–	?
O=C(CSc1nc2ccc(Cl)cc2[nH]1)NC1CCCC1	?	–	25.1µM	?	–	–
CCOC(=O)c1c(O)c(O)c(C(=O)OCC)n1-c1ccccc1	?	–	8.91µM	–	31.6µM	35.5µM
CN(C)CC(=O)c1c[nH]c2ccccc12	–	–	–[0.501 µM]	–	–	50.1µM
C=CCNC(=O)CN1CCN(C(c2ccccc2)c2ccccc2)CC1	?	?	11µM	50µM	–	20µM
O=C(O)c1ccccc1Nc1ccccc1	–	–	24µM	–	–	–
CCCn1nnnc1SCC(=O)c1ccc(NC(C)=O)cc1	–	–	?	–	79µM	–
COCC(C)NCc1cccc([N+](=O)[O-])c1 (stereo not drawn)	?	?	20µM	50µM	–	3.2µM
Cc1cccnc1NC(=O)c1ccc2c(c1)OCO2	–	–	–	–	·	–
O=C(OCC(=O)N1CCOCC1)c1ccc2c(c1)OCCO2	–	–	–	–	–	–
Cn1c(=S)c2[nH]c(SCc3cccnc3)nc2n(C)c1=O	3.2µM	–	·	·	·	8.9µM
Cc1nc(CCCNC(=O)c2cc(S(N)(=O)=O)ccc2F)sc1C	–	·	·	·	·	·
O=C(CCC(=O)N/N=C/c1cc(Cl)cc(Cl)c1O)NCc1ccccc1	–	–	·	–	–	28µM
C=CCNC(=S)NNC(=O)C(CCCC)CC(C)(C)O (stereo not drawn)	–	–	?	?	18µM	–
Cc1c(Cl)cccc1N(CC(=O)Nc1ccc2c(c1)OCO2)S(C)(=O)=O	–	·	·	·	·	·
Fc1ccc(Nc2nc(-c3cccnc3)cs2)cc1	–	–	–	–	–	–[11.4 µM]
Cc1cccc(N2CCN(C(=O)c3ccc(N4CCCC4=O)cc3)CC2C)c1 (stereo not drawn)	–	–	–[0.501 µM]	–	–	–
CCN(Cc1ccccc1)C(=S)Nc1ccc(C)cc1C	–	·	·	·	·	·
CCOc1cc(CN2CCC(N3CCC(C(=O)NC4CC4)CC3)CC2)ccc1O	–	·	·	·	·	·
CN(C)c1ccc(NS(=O)(=O)c2ccc(Cl)cc2)cc1	?	?	3.5µM	45µM	–	56µM
Cc1c(C(=O)N(Cc2ccc(Cl)cc2)CC2CCCO2)oc2ccc(F)cc12 (stereo not drawn)	?	–	–	–	·	–
COc1ccc(C2=Nn3c(nnc3-c3cc(OC)cc(OC)c3)SC2)cc1	·	·	·	·	–	–
O=C(CCS(=O)(=O)c1ccccc1)Nc1nc2cc3c(cc2s1)OCO3	–	–	?	71µM	–	–
CC(CN1CC(=O)NC(=O)C1)N1CC(=O)NC(=O)C1 (stereo not drawn)	–	·	2.82µM	·	–	·
